Data taken from PubChem BioAssay (NCATS).
“And” between values parts separate entries of the source, which are not always exact repeats. Equal entries are not always repeated. Results filed as inconclusive are left out. Where a call stands in place of a potency, no number is given. Unmarked numbers belong to inactive results. The source made the active and inactive calls. Calls come from the whole dose curve; as a rule, active = well fitted curve in the direction sought with a large enough effect; inconclusive = small, poorly fitted or top-dose-only effect, or another doubt; inactive = no such curve, though single readings can be large; an effect the other way counts as inactive or inconclusive.

Columns and labels:
NIH3T3 = assay: Cytotoxic Profiling of Annotated Libraries Using Quantitative High-Throughput Screening (AID 1296008); conditions: Five cell lines viability, CellTiter-Glo ATP luminescence, 48-72 h; max response: stronger effect = lower value; note: nearly all actives have a fitted effect of over 60% in size
Method in brief: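 Compounds were pin-transferred onto cells and incubated 48 or 72 hr at 37 degree Celsius, 95% humidity. CellTiter-Glo was added, plates sat 10 min at room temperature, then ATP-coupled luminescence was imaged as the viability read-out.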

MCC-13 = assay: qHTS assay to identify novel small-molecules to repurpose for Merkel cell carcinoma treatment (AID 1296009); conditions: MCC and control cell lines, CellTiter-Glo viability, 72 h; series mostly up to 46 µM; note: nearly all actives have a fitted effect of over 60% in size
Method in brief: (§1)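 qHTS format: cells treated with library compounds in DMSO across 8 (NPC) or 11 (MIPE) concentrations. Readout after 72 hr at 37 degree celsius was CellTiter-Glo luminescence.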

MCC-26 = assay: as above; conditions: MCC and control cell lines, CellTiter-Glo viability, 72 h; series mostly up to 46 µM
Method in brief: as §1

C33A = assay: Primary qHTS to identify gynecologic anti-cancer compounds using libraries of approved drugs and bioactive compounds (AID 1345084); conditions: Gynecologic cancer cell panel viability, ATPlite luminescence, 48 h; series mostly up to 57.5 µM; note: nearly all actives have a fitted effect of over 55% in size
Method in brief: (§2)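 ATP-based viability (ATPlite), 1,000 cells/well, 16 h pre-incubation, 48 h compound at 37 C, 5% CO2, 15 min RT before read.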

CAOV3 = assay: as above; conditions: Gynecologic cancer cell panel viability, ATPlite luminescence, 48 h; series mostly up to 57.5 µM
Method in brief: as §2

CASKI = assay: as above; conditions: Gynecologic cancer cell panel viability, ATPlite luminescence, 48 h; series mostly up to 57.5 µM
Method in brief: as §2

Es-2 = assay: as above; conditions: Gynecologic cancer cell panel viability, ATPlite luminescence, 48 h; series mostly up to 57.5 µM
Method in brief: as §2

HeLa = assay: as above; conditions: Gynecologic cancer cell panel viability, ATPlite luminescence, 48 h; series mostly up to 57.5 µM
Method in brief: as §2

Hek293T = assay: as above; conditions: Gynecologic cancer cell panel viability, ATPlite luminescence, 48 h, control line for the selectivity index; series mostly up to 57.5 µM
Method in brief: as §2

JEG-3 = assay: as above; conditions: Gynecologic cancer cell panel viability, ATPlite luminescence, 48 h; series mostly up to 57.5 µM
Method in brief: as §2

OV90 = assay: as above; conditions: Gynecologic cancer cell panel viability, ATPlite luminescence, 48 h; series mostly up to 57.5 µM
Method in brief: as §2

SKOV3 = assay: as above; conditions: Gynecologic cancer cell panel viability, ATPlite luminescence, 48 h; series mostly up to 57.5 µM
Method in brief: as §2

MKL-1 = assay: qHTS assay to identify novel small-molecules to repurpose for Merkel cell carcinoma treatment (AID 1296009); conditions: MCC and control cell lines, CellTiter-Glo viability, 72 h; series mostly up to 46 µM; note: nearly all actives have a fitted effect of over 60% in size
Method in brief: as §1

WaGa = assay: as above; conditions: MCC and control cell lines, CellTiter-Glo viability, 72 h; series mostly up to 46 µM
Method in brief: as §1

PA-1 = assay: Primary qHTS to identify gynecologic anti-cancer compounds using libraries of approved drugs and bioactive compounds (AID 1345084); conditions: Gynecologic cancer cell panel viability, ATPlite luminescence, 48 h; series mostly up to 57.5 µM; note: nearly all actives have a fitted effect of over 55% in size
Method in brief: as §2

MKL-2 = assay: qHTS assay to identify novel small-molecules to repurpose for Merkel cell carcinoma treatment (AID 1296009); conditions: MCC and control cell lines, CellTiter-Glo viability, 72 h; series mostly up to 46 µM; note: nearly all actives have a fitted effect of over 60% in size
Method in brief: as §1

UISO = assay: as above; conditions: MCC and control cell lines, CellTiter-Glo viability, 72 h; series mostly up to 46 µM
Method in brief: as §1

HACAT = assay: as above; conditions: MCC and control cell lines, CellTiter-Glo viability, 72 h; at 44.8 µM (top of the series) unless noted
Method in brief: as §1
Potency is the fitted concentration of half-maximal effect.

| SMILES | max response (NIH3T3) | Potency (MCC-13) | Potency (MCC-26) | Potency (C33A) | Potency (CAOV3) | Potency (CASKI) | Potency (Es-2) | Potency (HeLa) | Potency (Hek293T) | Potency (JEG-3) | Potency (OV90) | Potency (SKOV3) | Potency (MKL-1) | Potency (WaGa) | Potency (PA-1) | Potency (MKL-2) | Potency (UISO) | Potency (NIH3T3) | outcome (HACAT) |
| --- | --- | --- | --- | --- | --- | --- | --- | --- | --- | --- | --- | --- | --- | --- | --- | --- | --- | --- | --- |
| CC(=O)Oc1ccc2c(c1)CC[C@@H]1[C@@H]2CC[C@]2(C)[C@@H](O)CC[C@@H]12 | 2.78% | inactive | inactive | inactive | inactive | inactive | inactive | 6310 nM (active) | inactive | inactive | inactive | inactive | – | – | – | – | – | – | – |
| COC(=O)C1=C(C)NC(C)=C(C(=O)O[C@@H]2CCCN(Cc3ccccc3)C2)[C@@H]1c1cccc([N+](=O)[O-])c1 | -11.8% and -29.4% | inactive | inactive | inactive | inactive | inactive | inactive | inactive | inactive | inactive | inactive | inactive | inactive | 26600 nM (active) | inactive | – | – | – | – |
| COc1cc(-c2ccc(=O)[nH]n2)ccc1OC(F)F | -9.32% | inactive | inactive | inactive | inactive | inactive | inactive | – | inactive | inactive | inactive | inactive | inactive | inactive | – | inactive | – | – | – |
| CN(C)CC/C=C1/c2ccccc2COc2ccc(CC(=O)O)cc21 | -1.64% | inactive | inactive | inactive | inactive | inactive | inactive | inactive | inactive | inactive | inactive | inactive | inactive | inactive | inactive | inactive | inactive | – | – |
| COc1cccc(CCc2ccccc2OCC(CN(C)C)OC(=O)CCC(=O)O)c1 (configuration not stated) | -1.97% | inactive | inactive | inactive | inactive | inactive | inactive | inactive | inactive | inactive | – | inactive | inactive | – | inactive | – | inactive | – | – |
| COc1cccc2c1C(=O)c1c(O)c3c(c(O)c1C2=O)C[C@@](O)(C(=O)CO)C[C@@H]3O[C@H]1C[C@H](N)[C@H](O)[C@H](C)O1 | – | 5960 nM (active) | – | 2820 nM (active) | 2510 nM (active) | 2000 nM (active) | 10000 nM (active) | 22400 nM (active) | 7940 nM (active) | 2820 nM (active) | 4470 nM (active) | 2820 nM (active) | 211 nM (active) | – | – | – | 750 nM (active) | 150 nM (active) | – |
| COc1cc(OC)cc(OC)c1 | -4.81% | inactive | inactive | inactive | inactive | inactive | inactive | inactive | inactive | inactive | inactive | inactive | inactive | inactive | inactive | inactive | inactive | – | – |
| NCCc1ccn[nH]1 | – | inactive | inactive | inactive | inactive | inactive | inactive | inactive | inactive | inactive | inactive | – | inactive | inactive | inactive | inactive | inactive | – | inactive |
| O=C(CCN1CCC(c2ccccc2)C1)c1ccc2c(c1)OCCO2 (configuration not stated) | – | – | inactive | inactive | inactive | inactive | inactive | inactive | inactive | inactive | inactive | – | 2660 nM (active) | 2990 nM (active) | inactive | 841 nM (active) | – | – | inactive |
| O=C(N/N=C/c1ccccc1O)c1ccncc1 | – | – | – | inactive | inactive | – | – | inactive | inactive | inactive | – | inactive | 1060 nM (active) | 2660 nM (active) | – | 750 nM (active) | 750 nM (active) | 16800 nM (active) | – |
| CC(=O)Oc1ccc(C(=C2CCCCC2)c2ccc(OC(C)=O)cc2)cc1 | – | inactive | – | inactive | inactive | inactive | inactive | inactive | inactive | inactive | – | inactive | inactive | inactive | inactive | inactive | inactive | – | inactive |
| CC(=O)N/N=C/c1ccc([N+](=O)[O-])o1 | – | – | inactive | inactive | inactive | inactive | inactive | inactive | inactive | inactive | inactive | inactive | – | 23700 nM (active) | inactive | 6680 nM (active) | – | – | inactive |
